This is a sample that favours compounds with a hit; in the whole collection about 2.4% have one here.
AmpC det inh – AmpC beta-lactamase inhibition, detergent assay. actives 0.09% (n = 71,000). purified AmpC, nitrocefin hydrolysis with detergent. Potency, µM (highest dose often 28.7 µM); active = well fitted curve in the direction sought with a large enough effect; inconclusive = small, poorly fitted or top-dose-only effect
Target sequence (P00811 whole entry, looked up): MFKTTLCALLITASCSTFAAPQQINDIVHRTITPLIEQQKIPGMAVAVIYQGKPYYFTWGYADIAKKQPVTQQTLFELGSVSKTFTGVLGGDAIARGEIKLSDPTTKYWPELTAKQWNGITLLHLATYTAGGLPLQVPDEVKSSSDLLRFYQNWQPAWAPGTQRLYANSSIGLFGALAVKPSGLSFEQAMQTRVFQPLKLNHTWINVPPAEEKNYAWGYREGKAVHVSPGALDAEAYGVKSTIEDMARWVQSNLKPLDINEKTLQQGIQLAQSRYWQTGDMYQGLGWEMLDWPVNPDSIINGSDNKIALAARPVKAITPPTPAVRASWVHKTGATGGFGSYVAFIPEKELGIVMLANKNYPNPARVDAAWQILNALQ
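E. coli AmpC (5.3 nM) in 20 mM phosphate pH 7.0 with 0.01% Triton X-100, preincubated 15 min RT with compound; nitrocefin (2 uL of 800 uM stock) hydrolysis followed by 480 nm absorbance every 20 s over 4 min.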
SmPrx2 inh – inhibitors of Schistosoma mansoni peroxiredoxin 2; S. mansoni Prx2 activity coupled to TGR/GSH (TGR is thioredoxin glutathione reductase), NADPH fluorescence loss, qHTS; Potency, µM; actives 0.07% (n = 65,000); AID 448
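Enzyme mix: 100 uM NADPH, 25 nM TGR, 700 uM GSH, 50 nM Prx2 in 100 mM phosphate pH 7.4, 10 mM EDTA, 0.01% Tween-20. 15 min RT with compound; NADPH/GSH added, H2O2 starts reaction; NADPH fluorescence read 8 min.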
Anthrax LT inh – inhibitors of anthrax lethal toxin internalization; Cells, anthrax lethal toxin internalization, FRET ratio (460/530); actives 0.67% (n = 70,000); Potency, µM (series often up to 40 µM), actives largely listed as inhibitors; note: nearly all actives have a fitted effect of over 50% in size
AmpC inh no det – inhibitors of E. coli AmpC beta-lactamase without detergent; AmpC nitrocefin hydrolysis, absorbance 480 nm, no detergent; Potency, µM (top dose mostly 28.7 µM); actives 1.8% (n = 71,000); AID 585
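AmpC, 20 mM phosphate pH 7.0; 15 min cpd preinc, RT; start with nitrocefin (800 uM stock); A480 kinetic read, 20 s intervals, 4 min. No-enzyme wells = negative control.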
Each line names hits and unclear results; the compound was inactive in the other large screens; [ ] = remark or other dose. Unless noted, calls come from the whole dose curve.

O=c1c(-c2ccc(F)c(F)c2)nc2cncnc2n1C1CC1	none
CN[C@@H]1[C@H](O)[C@H](NC)[C@@H]2O[C@]3(O)C(=O)C[C@@H](C)O[C@H]3O[C@@H]2[C@H]1O	none
COC1=C[C@H]2[C@@H]3Cc4ccc(OC)c(O)c4[C@@]2(CCN3C)CC1=O	Anthrax LT inh inconclusive
Cn1c(C(C#N)C(=O)c2sc3ccccc3c2Cl)nc2ccccc21 (stereo not drawn)	Anthrax LT inh inconclusive, AmpC inh no det 13µM
N#CS.N=C=S.N=C=S.[Cu].[NH2-].[NH2-].[NH2-].[NH2-].c1ccc2ncccc2c1	none
c1ccc(C(NCCNC(c2ccccc2)c2ccccc2)c2ccccc2)cc1	Anthrax LT inh 10µM (no result: AmpC det inh, SmPrx2 inh, AmpC inh no det)
Cc1ccc2c(c1)-c1c(cnn1CC(=O)O)CO2	none
C=CCn1c2ccccc2c2nnc(SCN3C(=O)c4ccccc4C3=O)nc21	none
Cc1ccc(-c2cc(C(=O)Nc3cc(C)on3)c3ccccc3n2)c(C)c1	Anthrax LT inh inconclusive, AmpC inh no det 3.98µM[single pt active]
O=C(O)CS(=O)(=O)C(c1ccccc1)c1ccccc1	none
NCCNc1cccc2ccccc12	Anthrax LT inh inconclusive (no result: SmPrx2 inh)
Cn1c(=O)c2[nH]c(/N=N\N3CCN(CCO)CC3)nc2n(C)c1=O	none
CN(C)c1ccc(C(=O)OCC(=O)Nc2ccc(S(N)(=O)=O)cc2)cc1	AmpC inh no det 15.8µM[single pt active]
COc1ccc(Nc2ncnc3c2cnn3-c2ccccc2)cc1OC	Anthrax LT inh inconclusive
Nc1nc2n(n1)C(c1cccc(Br)c1)CC(c1ccc(F)cc1)N2 (stereo not drawn)	none
CC1(C(=O)NCc2cccnc2)CCC(=O)N1Cc1cccs1 (stereo not drawn)	AmpC inh no det 4µM[single pt active]
COc1ccc(S(=O)(=O)Cc2ccc(C(=O)NCc3ccc(F)cc3)o2)cc1	Anthrax LT inh inconclusive, AmpC inh no det 4µM[single pt active]
O=C(Nc1ccc2c(c1)OCO2)C1COc2ccccc2O1 (stereo not drawn)	none (no result: SmPrx2 inh)
CCCCN(CC)S(=O)(=O)c1ccc(C(=O)Nc2nnc(-c3ccccc3Cl)o2)cc1	AmpC inh no det 6.3µM
CCCn1c(-c2ccc(F)cc2)nc2c(N3CCCN(Cc4ccccc4)CC3)nc(C)nc21	Anthrax LT inh 6.3µM (no result: SmPrx2 inh)
Cc1cc(/C=N/n2cnnc2)c(C)n1-c1ccc(OCc2ccc(F)cc2)cc1	Anthrax LT inh 13µM
COc1ccc(C[N+](C)(C)N)cc1OC	none
CCC[C@@H]1O[C@@H]2C[C@@H]3[C@@H]4CCC5=CC(=O)C=C[C@@]5(C)[C@H]4[C@H](O)C[C@@]3(C)[C@@]2(C(=O)CO)O1	none
NC(N)=NCCN=C(N)N	Anthrax LT inh inconclusive
COc1cc(NS(=O)(=O)c2ccc(NC(=O)COc3ccccc3C)cc2)nc(OC)n1	AmpC inh no det 13µM[single pt active]
Cc1cc(/C=N/n2cnnc2)c(C)n1-c1cccc(Cl)c1	none (no result: SmPrx2 inh)
O=C(C1CCCN(S(=O)(=O)c2cccnc2)C1)N1CCN(c2ccccn2)CC1 (stereo not drawn)	Anthrax LT inh inconclusive, AmpC inh no det 4µM[single pt active]
Cc1cccc(NCc2nc(-c3ccccc3)no2)c1	Anthrax LT inh inconclusive, AmpC inh no det 2.5µM[single pt active]
C=CCn1c(=O)n(CCOC)c(=O)c2sc3ccccc3c21	AmpC inh no det 4µM[single pt active]
O=C(Cn1ncc2c(=O)oc3ccccc3c21)NC1CC1	none
CS(=O)(=O)c1sc2nc(-c3cccs3)cc(-c3ccccc3)c2c1N	Anthrax LT inh inconclusive, AmpC inh no det 10µM[single pt active]
COCCCNC(=O)Cn1ncc2c(=O)oc3ccccc3c21	none
Cc1ccc(-n2nc(C)c3c(-c4cccs4)c(C#N)c(N)nc32)cc1	Anthrax LT inh inconclusive
O=C(COC(=O)C1CCN(S(=O)(=O)c2cccs2)CC1)c1ccc2c(c1)OCCO2	none
Nc1nc(N2CCCCC2)nc2ccccc12	Anthrax LT inh 20µM
O=C(NCc1ccc2c(c1)OCO2)C1CCCN(S(=O)(=O)c2cccnc2)C1 (stereo not drawn)	AmpC inh no det 4µM[single pt active]
Cc1cc(NC(=O)CSc2nc(C(C)C)nc3sc(C)c(C)c23)no1	none
CS/C(=N\S(=O)(=O)c1cccs1)NC(=O)CSc1nc2ccccc2s1	Anthrax LT inh inconclusive, AmpC inh no det 13µM
O=C1C2=C(Nc3cc([N+](=O)[O-])ccc3N2)O[C@@H]1c1ccc([C@H]2OC3=C(Nc4ccc([N+](=O)[O-])cc4N3)C2=O)cc1	none
O=C(c1ccncc1)N1CCC2(CCCN(c3ccc(-c4ccccc4)cc3)C2)CC1	none
O=[N+]([O-])c1ccc(O[C@H]2O[C@@H](CO)[C@@H](O)[C@@H](O)[C@@H]2F)c([N+](=O)[O-])c1	none
Brc1ccc(Oc2cc(Br)c(Br)cc2Br)c(Br)c1	Anthrax LT inh 0.79µM (no result: SmPrx2 inh)
